This passage reports growth results from PubChem BioAssay (NCI).

Several values for one entry are separate records, joined by “and”; a condition that tells them apart may be missing. Equal values may be shown once. Compounds without any hit were thinned out: in the full panel of roughly 83,000, 20% have a hit.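 Method: cells in 96-well plates; compound added at one concentration; 48 h incubation; percent growth measured; values under 10 scored active.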 Values without a mark were called inactive. Activity calls are given as the source filed them.

The subject of this experiment is COLO 205 colon. The experiment in a line: NCI-60 one-dose screen, 48 h (100 = growth as untreated, 0 = no growth, -100 = all killed). Particulars: 10 µM unless noted. As to the method:
Cells are grown in 96 well plates and exposed to the test compound for 48 hours. Compounds are tested at a single concentration, which is 10^-5 M for most compounds. The reported endpoint is percent growth (GI% or GIPRCNT), where numbers from 0 - 100% represent growth inhibition, and numbers from -100% - 0 represent cell death. For example, a value of 40 represents 60% growth inhibition. A value of 0 means no net growth occurred over the course of the experiment. A value of -40 indicates 40% of cells at the beginning of the experiment died by the end of the experiment. A value of -100 means all cells are dead at the end of the experiment.
NCI-60 Human Tumor Cell Lines Screen was performed using the standard one-dose NCI protocol, which is described in more detail at https://dtp.cancer.gov/discovery_development/nci-60/default.htm.
Compounds with GIPRCNT values below 10 were considered active. Activity score was based on GIPRCNT using the following formula: […]
Score is 0 for GIPRCNT values of 100 or above, 50 for GIPRCNT values of 0, and 100 for GIPRCNT values of -100.
Take `CCN(CC)CCOc1ccc(/C(=C(\Cl)c2ccccc2)c2ccccc2)cc1`: the growth is -74.8% (active) and -60.4% (active).
The result for `CCOC(=O)c1nc2c3ccccc3cnn2c1C(=O)c1ccc(OC)cc1` reads 97.5%; that for `O=C1/C(=C/c2ccc(F)c(F)c2)CN(C(=O)C(Cl)Cl)C/C1=C\c1ccc(F)c(F)c1`, -85.8% (active).
The result for `S=c1nc(CS)[nH]c2ccccc12` reads 112%; that for `CCOC(=O)C1=C(C)N=C2SC=C(c3ccc(F)cc3)N2[C@H]1c1cn(-c2ccccc2)nc1-c1ccc(Cl)cc1`, 107%; that for `O=C(NNc1ccccc1)C1CCCN1` (stereo not given), 103%.
The result for `CN(Cc1ccccc1)c1nc(Cl)c(C2CC(c3ccc4c(c3)OCO4)=NN2c2cc(Cl)cc(Cl)c2)s1` (stereo not given) reads 93.6%.
As for `CCOC(=O)C1=C(C)NC(=O)NC1c1c(Cl)n(-c2ccccc2)c2ccccc12` (stereo not given), the growth was 107%.
The result for `CON1CCC[C@]2(C)[C@H]3CC[C@@H]4[C@H]5[C@@H](O)C(C)(C)CC[C@]5(CO)CC[C@@]4(C)[C@]3(C)CC[C@H]2C1(C)C` reads 105%; that for `CCNC(=S)n1nc(SC)c(C(=O)OCC)c1N`, 107%; that for `O=C1/C(=C/c2cn(-c3ccccc3)nc2-c2ccccc2)SC(=S)N1c1ccccc1`, 117%.
The result for `COc1cc(C=O)ccc1Oc1ccc([N+](=O)[O-])cc1[N+](=O)[O-]` reads 108%; that for `Cc1cc(N2CCN(CC(=O)Nc3ccc4c(ccn4Cc4ccccc4)c3)CC2)nc(N2CCCCCC2)n1`, 30.6%; that for `C#Cc1cc(C(=O)Nc2ccc(CN3CCN(C)CC3)c(C(F)(F)F)c2)ccc1C`, 56.3%.
The result for `COC1=CC(=O)C(OC)=C(O)C1=O` reads 103%; that for `COc1cc(/C=C2\CCC/C(=C\c3cc(CN4CCCC4)c(O)c(OC)c3)C2=O)cc(CN2CCCC2)c1O`, -45.7% (active).
For `COc1cc(OC)cc(-c2ccc(-c3ccc(C(=N)N)cn3)s2)c1`, the growth was 49.4%.
The result for `N#CC(Cc1cccc2ccccc12)c1cc2ccccc2[nH]1` (stereo not given) reads 105%; that for `COc1ccc(/C=N/C2=C(C#N)C(c3ccccc3)c3c(ccc4ccccc34)O2)cc1` (stereo not given), 0.29% (active); that for `CC12CCC(C(=O)CC1=O)C2(C)C` (stereo not given), 114% and 110%.
The result for `Nn1c(-c2ccc(Cl)cc2)nc2c(-c3ccc(Cl)cc3)nc3ccc(Cl)cc3c2c1=O` reads 22.3%; that for `CCC(=C(c1ccc(OCCCN(C)C)cc1)c1ccc(OCCCN(C)C)cc1)c1ccc(Cl)cc1`, -67.3% (active); that for `Nc1nc2c(s1)CCc1cn(S(=O)(=O)c3ccccc3)cc1-2`, 106% and 108%.
The result for `Cc1ccc(NC(=O)N/C(N)=N/c2nc(=O)c3ccccc3s2)cc1` reads 103%.
For the molecule `Cc1ccc2[nH]c(=S)[nH]c(=O)c2c1`, the growth is 117%.
The result for `N=C(N)c1ccc(-c2ccc(-c3ccc(Cl)c(Cl)c3)s2)cc1` reads -17.9% (active); that for `CCOC(=O)C(=Cc1ccc(C#N)cc1)C(=O)OCC`, 4.69% (active); that for `CCNC(=O)Oc1ccc(/C(=C(/C)Cc2ccc(OC)cc2)c2ccc(OCCN(CC)CC)cc2)cc1`, -69.1% (active).
The result for `Cn1cc(-c2csc(-c3cn(CCOC(N)=O)c4ccccc34)n2)c2cccnc21` reads 77.6%; that for `CN1C(=O)/C(=C/c2ccc(C(=O)Nc3ncc(Cc4ccccc4Cl)s3)cc2)SC1=S`, 86.2%; that for `CN(C)CC1(C)Cc2ccsc2C1O` (stereo not given), 106% and 105%.
The result for `COc1ccc(-c2ccc(-c3ccc(C(=N)N)cn3)o2)cc1Cl` reads -72.6% (active); that for `CCCCCO/N=C\c1c2c(O)c3c(O)c(C)c4c(c3c1O)C(=O)C(C)(O/C=C\C(OC)C(C)C(OC(C)=O)C(C)C(O)C(C)C(O)C(C)/C=C\C=C(\C)C(=O)N2)O4` (stereo not given), 2.86% (active); that for `O=C(Nc1ccccc1C(=O)N/N=C(\c1ccccc1)c1ccccn1)c1ccccc1`, 5.09% (active).
With `CC[C@H](C)[C@H](NC(=O)[C@H](CCCCN)NC(=O)[C@H](CCCCN)NC(=O)[C@@H](NC(=O)[C@@H](NC(=O)[C@@H](N)Cc1cnc[nH]1)[C@@H](C)CC)[C@@H](C)CC)C(=O)N[C@@H](CCCNC(=N)N)C(=O)N[C@H](C(=O)N[C@@H](Cc1c[nH]c2ccccc12)C(=O)N[C@@H](Cc1ccc(O)cc1)C(=O)N[C@@H](CCCNC(=N)N)C(=O)N[C@@H](CCCCN)C(=O)N[C@@H](C)C(=O)N[C@@H](Cc1c[nH]c2ccccc12)C(=O)N[C@@H](Cc1cnc[nH]1)C(=O)N[C@H](C(=O)N[C@@H](CC(C)C)C(=O)NCC(=O)N[C@@H](CCCCN)C(=O)N[C@H](C(N)=O)C(C)C)C(C)C)[C@@H](C)O`, the growth is -54.8% (active).
`COc1ccc2c(c1)CC[C@@H]1[C@@H]2CC[C@]2(C)C3C(=CCC4C(=O)N(c5ccccc5)C(=O)C43)C[C@@H]12` (stereo not given in full): the growth is 94.4%.
The result for `C=CCOc1ccc(/C=C2\SC(=S)N(CCc3ccc(O)cc3)C2=O)cc1` reads 114%.
The result for `Cc1nc(-n2[nH]c(=O)ccc2=O)sc1N=Nc1ccccc1` reads 112%; that for `CC(C)(C)CC(N)=O`, 109%.
The result for `Cc1oc2c(Cc3ccc(NC(=O)c4ccc(Cl)cc4)cc3)ncnc2c1C(=O)NO` reads 107%.
